Results from PubChem BioAssay (NCATS).
Values joined by “and” are separate entries in the source; they are usually repeats but may differ in a detail not shown here. Identical values can stand only once. Inconclusive results are not listed. A call without a number means that no potency is given here. Active and inactive are the calls of the source. The call rests on the fitted dose curve.

Experiment: Primary qHTS to identify inhibitors of SARS-CoV-2 cell entry (AID 1645846); further: nearly all actives have a fitted effect of over 45% in size
Conditions: SARS-CoV-2 pseudovirus cell entry assay, luminescence; activity change, negative = inhibition: at 57.1 µM (top of the series) unless noted; series mostly up to 57.1 µM
In short: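 HEK293 cells stably expressing human ACE2, pre-treated 1 h with compound, then infected with MLV particles pseudotyped with Wuhan-Hu-1 spike (C-terminal 19-aa truncation). Luciferase luminescence after 48 h at 37 °C, normalised to spike PP and bald PP.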

Compound | Potency | outcome | activity change, negative = inhibition
C#C[C@]1(O)CC[C@H]2[C@@H]3CCc4cc(OC)ccc4[C@H]3CC[C@@]21C | inactive |  | 
NS(=O)(=O)c1ccc(N2CCCCS2(=O)=O)cc1 |  | inactive | 
C[C@]1(Cn2ccnn2)[C@H](C(=O)O)N2C(=O)C[C@H]2S1(=O)=O |  |  | 1.05%
CCOC(=O)c1ccc(OC(=O)CCCCCN=C(N)N)cc1 | inactive |  | 
NS(=O)(=O)c1cc(C(=O)O)c(NCc2ccco2)cc1Cl |  | inactive | 
CCC1Nc2cc(Cl)c(S(N)(=O)=O)cc2S(=O)(=O)N1 (centres undefined) |  | inactive | 
NCC1CCC(C(=O)Oc2ccc(CCC(=O)O)cc2)CC1 (centres undefined) |  | inactive | 
Cc1nnc(C(=O)NC(C)(C)c2nc(C(=O)NCc3ccc(F)cc3)c(O)c(=O)n2C)o1 |  |  | -86.5% and -69.6%
CSc1ccc(C(=O)c2[nH]c(=O)[nH]c2C)cc1 |  | inactive | 
N[C@@H](CSCCCO)C(=O)O |  | inactive [at 27.1 µM] | 
O=C(CCCCCCCCC#CI)Oc1ccccc1 |  |  | 1.58%
N#Cc1cc(NC(=O)C(=O)O)c(Cl)c(NC(=O)C(=O)O)c1 |  |  | 1.2%
OCc1ccccc1O |  | inactive | 
C/C(=C(\CCOP(=O)(O)O)SC(=O)c1ccccc1)N(C=O)Cc1cnc(C)nc1N |  | inactive [at 5.25 µM] | 
CN(CCCN1c2ccccc2CCc2ccccc21)CC(=O)c1ccc(Cl)cc1 |  |  | -5.87%
CCOCCn1c(N2CCCN(C)CC2)nc2ccccc21 |  |  | -36.1%
O=C(NCC1CN(c2ccc(N3CCOCC3=O)cc2)C(=O)O1)c1ccc(Cl)s1 (centres undefined) |  |  | -26.5% and -55.1%
O=C(NN1CCCC1)NS(=O)(=O)c1ccc(Cl)cc1 |  | inactive | 
C[C@@H]1C[C@H]2[C@@H]3CCC4=CC(=O)C=C[C@]4(C)[C@@]3(F)[C@@H](O)C[C@]2(C)[C@H]1C(=O)CO |  | inactive | 
